Outcome data for 40 compounds are collected here from PubChem BioAssay (Tox21).

The source made the active and inactive calls. Calls follow the shape of the dose curve; as a rule, active = well fitted curve in the direction sought with a large enough effect in the repeat runs; inconclusive = weak or mixed curves; inactive = flat fitted curve, though single readings scatter. Residues, ends and D or L forms follow the SMILES beside them.

This assay in a line: qHTS assay to test for compound auto fluorescence at 535 nm (green) in HEK293 cell free culture (AID 720682). Particulars: cell-free medium, green autofluorescence 485/535 nm; series mostly up to 91.3 µM. From the text: U.S. Tox21 Program National Center for Advancing Translational Sciences [NCATS] NIH Chemical Genomics Center [NCGC] U.S. Environmental Protection Agency [EPA] National Institutes of Environmental Health Sciences [NIEHS] National Toxicology Program [NTP] U.S. Food and Drug Administration [FDA] Tox21 Assay Overview: Compound auto fluorescence often interferes with screening of the compound library against various biological targets and signaling pathways. Some of these compounds may have fluorophoric properties. Such properties may interfere with the assay outputs resulting in false positives and/or negatives. To decrease such complications and ensure the compound activities are relevant in terms of biological response, the Tox21 10K compound library was screened for auto fluorescence. From the fluorophores used as reporter signals in our screening assays, the auto fluorescence equivalencies of compounds against three fluorophores have been evaluated: Triamterene, Fluorescein and Rose Bengal sodium for blue, green and red fluorescence, respectively. The fluorescence intensities were measured using Excitation/Emission wavelengths at 405/460nm, 485/535nm and 540/590nm for blue, green and red labels, respectively. This assay includes the green fluorescence data.
Tox21 Assay Protocol Summary: 5 uL of culture medium (DMEM containing 10% FBS) per well was dispensed into black wall/clear bottom 1536-well plates using a Multidrop Combi Dispenser (ThermoFisher Scientific, Waltham, MA). After 23 nL compound or DMSO vehicle was transferred into assay plate by a pintool work station (Kalypsys, San Diego, CA), fluorescence intensities in the assay plates were measured by an Envision (PerkinElmer, Shelton, CT) plate reader using three labels for measuring blue, green and red fluorescence at […] 460, 535 and 590nm respectively.
For orientation: qHTS replaces the single test concentration by a dilution series.
With `CCCNC(=O)NS(=O)(=O)c1ccc(Cl)cc1`, the call was inactive. Regarding `O=C(O)CCCCC(=O)O`, the outcome was inactive. The value for `O=C(O)c1[nH]n(-c2ccc(S(=O)(=O)O)cc2)c(=O)c1N=Nc1ccc(S(=O)(=O)O)cc1` was “inactive”; that for `O=C(O)C(=O)O` was “inactive”; that for `Cc1ccc(O)cc1` was “inactive”. `OC(Cn1cncn1)(Cn1cncn1)c1ccc(F)cc1F`: the outcome was inactive.

Regarding `CCCCC(CC)COC(=O)/C=C/c1ccc(OC)cc1` (stereo not given), the compound was classed as inactive. With `Cc1noc(NS(=O)(=O)c2ccc(N)cc2)c1C`, the compound was classed as inactive. For the compound `CC1(C)[C@@H]2CC[C@@]1(C)C(=O)C2`, the compound was called inactive. On to `CC(=O)NS(=O)(=O)c1ccc(N)cc1`, for which the compound was classed as inactive. On to `CNC[C@H](O)c1cccc(O)c1`, for which the result was inactive.

Turning to `Cc1ccc(S(=O)(=O)NC(=O)NN2CCCCCC2)cc1`, the compound was called inactive.

For `CCCN(CCC)S(=O)(=O)c1ccc(C(=O)O)cc1`, the compound was classed as inactive. For `Cn1c(=O)c2[nH]cnc2n(C)c1=O`, the result was inactive. The value for `O=C(c1ccccc1)C(O)c1ccccc1` (stereo not given) was “inactive”; that for `Cc1cc(=O)n(-c2ccccc2)n1C` was “inactive”; that for `NC(N)=NC(=O)c1nc(Cl)c(N)nc1N` was “inactive”. For the compound `Nc1ccn([C@H]2CC[C@@H](CO)O2)c(=O)n1`, the outcome was inactive.

For `CC(O)CO` (stereo not given), the compound was classed as inactive. With `Nc1ccc(C(=O)O)cc1`, the outcome was inactive. For `Cn1cc[nH]c1=S`, the compound was classed as inactive. `O=C(O)CCCCCCCC(=O)O`: the compound was classed as inactive.

With `O=C(C1CCCCC1)N1CC(=O)N2CCc3ccccc3C2C1` (stereo not given), the outcome was inactive.

In the case of `O=S(=O)(O)c1ccc2cc(O)ccc2c1`, the compound was called inactive. `NC(N)=O`: the compound was called inactive. Turning to `OCCc1ccccc1`, the result was inactive. For `c1ccc2[nH]ccc2c1`, the call was inactive. Turning to `CC(O)C(=O)O` (stereo not given), the call was inactive. As to `Oc1ccc(/C=C/c2cc(O)cc(O)c2)cc1`, the compound was called inactive.

For `C[C@]12C=CC(=O)C=C1CC[C@@H]1[C@@H]2[C@@H](O)C[C@@]2(C)[C@H]1CC[C@]2(O)C(=O)CO`, the compound was called inactive. For the compound `O=C(O)CCC(=O)O`, the compound was classed as inactive.

In the case of `Cc1ccccc1C(OCCN(C)C)c1ccccc1` (stereo not given), the compound was called inactive. As to `NNC(=O)c1ccncc1`, the call was inactive.

For the compound `O=S(=O)(O)NC1CCCCC1`, the call was inactive. In the case of `NC(=O)NC1NC(=O)NC1=O` (stereo not given), the call was inactive.

Regarding `CCCCOC(=O)CC(CC(=O)OCCCC)(OC(C)=O)C(=O)OCCCC`, the outcome was inactive. On to `O=NO`, for which the compound was called inactive. On to `CCOc1ccc(NC(=O)CC(C)O)cc1` (stereo not given), for which the result was inactive. As to `C1N2CN3CN1CN(C2)C3`, the call was inactive. As to `COC(=O)[C@H](Cc1ccccc1)NC(=O)[C@@H](N)CC(=O)O` (H-Asp-Phe-OMe), the compound was classed as inactive.
